Test results from PubChem BioAssay (EPA / NIEHS).
Results filed as inconclusive are left out. A structure can be active in one record and inactive in another. Calls of active or inactive are those of the source. How the source made its calls, unless noted: active means hit-call score of the fitted dose curve at least 0.9, where 1 is the maximum; inconclusive means response in the unintended direction; inactive means score below 0.9.

Experiments:
[1] = read-out: Cytochrome P450 (CYP24A1_1), CYP24A1 (gene 1591); experiment: LTEA_HepaRG_CYP24A1_1: Life Technologies and Expression Analysis (LTEA) Assay for Cytochrome P450 (CYP24A1_1) using HepaRG (AID 2283671; active means hit-call score of the fitted dose curve at least 0.9, where 1 is the maximum; inactive means score below 0.9); details: mRNA level, 48 h; actives raise or lower the signal
Outline: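 Cultures of human HepaRG were treated in duplicate for 48 h (0.5% DMSO vehicle, highest dose 100 uM). CYP24A1 mRNA by qRT-PCR, normalized to ACTB, GAPDH, POLR2A.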

[2] = read-out: xenobiotic metabolism (CYP1A1), CYP1A1 (gene 1543); experiment: CLD_CYP1A1_24hr: CellzDirect (CLD) Gene Expression Assay for xenobiotic metabolism (CYP1A1) at 24 hours (AID 2283673);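 further: CYP1A1 mRNA level by quantitative nuclease protection with chemiluminescence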
Outline: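 Transcript levels were read at 24 h by qNPA chemiluminescence in human liver primary cells. Cells got daily fresh dosing at multiple concentrations (vehicle 0.2% DMSO). Induction fitted upward against DMSO; phase-contrast cytotoxicity annotated.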

[3] = CLD_ACTIN_6hr: CellzDirect (CLD) Gene Expression Assay for Baseline Control (Actin) at 6 hours (AID 2283676);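 further: active means increased actin mRNA relative to DMSO vehicle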
Outline: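 Baseline actin transcript level measured by qNPA (S1 nuclease protection, chemiluminescence) in human hepatocyte cultures 6 h after chemical exposure; 0.2% DMSO vehicle as reference, cytotoxicity noted from morphology.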

[4] = CCTE_Padilla_ZF_144hpf_TERATOSCORE: (Legacy) CCTE's 144 Hour Post-fertilization zebrafish Assay Teratoscore, Padilla Lab (AID 2283679; active means hit-call score of the fitted dose curve at least 0.9, where 1 is the maximum; inactive means score below 0.9;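 on AC50: zebrafish embryos with chorions exposed by immersion from 6-8 hpf to 5 dpf with daily renewal; teratogenicity score from eye scoring of death hatching and malformations at 144 hpf; higher score means more developmental defects relative to DMSO baseline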)
Outline: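 Larvae scored by eye at 144 hpf for death, hatching and malformations after a day in clean Hanks'. Before that, daily-renewed exposure at 80 uM (0.4% DMSO, 26C) from roughly 6-8 hpf through 5 dpf, 4 embryos per chemical.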

[5] = read-out: Cytochrome P450 2C19 (Homo sapiens) (UniProt P33261); experiment: CLD_CYP2C19_24hr: CellzDirect (CLD) Gene Expression Assay for xenobiotic metabolism (CYP2C19) at 24 hours (AID 2283687);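 further: activity means mRNA induction above DMSO vehicle baseline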
Outline: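 CYP2C19 mRNA was quantified by qNPA chemiluminescence after 24 h of daily dosing of cultured human primary hepatocytes from two donors; vehicle was 0.2% DMSO, and increases over DMSO baseline were fitted.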

[6] = read-out: Cytochrome P450 3A4 (Homo sapiens) (UniProt P08684); experiment: CLD_CYP3A4_24hr: CellzDirect (CLD) Gene Expression Assay for xenobiotic metabolism (CYP3A4) at 24 hours (AID 2283689)
Outline: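 CYP3A4 mRNA induction read by quantitative nuclease protection (chemiluminescence) 24 hr after dosing. Cultured human hepatocytes (two donor preparations) treated daily, vehicle 0.2% DMSO; phase-contrast morphology annotates cytotoxicity.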

[7] = read-out: HMG-CoA synthase (HMGCS2), HMGCS2 (gene 3158); experiment: CLD_HMGCS2_24hr: CellzDirect (CLD) Gene Expression Assay for HMG-CoA synthase (HMGCS2) at 24 hours (AID 2283691)
Outline: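 qNPA with S1 nuclease digestion and chemiluminescent detection gave HMGCS2 transcript levels, fitted upward against 0.2% DMSO vehicle. Cultured human hepatocytes (two donors) received fresh compound daily and were harvested at 24 h; phase-contrast morphology flagged cytotoxicity.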

[8] = read-out: Glyceraldehyde-3-phosphate dehydrogenase (Homo sapiens) (UniProt P04406); experiment: CLD_GAPDH_24hr: CellzDirect (CLD) Gene Expression Assay for Baseline Control (Glyceraldehyde 3-phosphate dehydrogenase) at 24 hours (AID 2283692)
Outline: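 GAPDH baseline-control readout: qNPA chemiluminescent mRNA signal in human primary hepatocytes harvested 24 h after daily dosing, normalised to 0.2% DMSO with positive fitting direction; cytotoxicity annotated by phase-contrast morphology.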

[9] = read-out: alkyl and aryl transferase (GSTA2), GSTA2 (gene 2939); experiment: CLD_GSTA2_24hr: CellzDirect (CLD) Gene Expression Assay for alkyl and aryl transferase (GSTA2) at 24 hours (AID 2283693)
Outline: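 GSTA2 transcript levels were quantified by quantitative nuclease protection assay in primary human hepatocytes 24 h after daily dosing with fresh solutions at multiple concentrations; 0.2% DMSO vehicle as baseline, cytotoxicity flagged morphologically.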

[10] = read-out: glucuronosyltransferase (UGT1A1), UGT1A1 (gene 54658); experiment: CLD_UGT1A1_24hr: CellzDirect (CLD) Gene Expression Assay for glucuronosyltransferase (UGT1A1) at 24 hours (AID 2283696)
Outline: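 UGT1A1 transcript induction was measured by quantitative nuclease protection assay (chemiluminescence) in human hepatocyte cultures 24 h after daily fresh dosing, with 0.2% DMSO as vehicle and baseline.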

[11] = read-out: Cytochrome P450 2B6 (Homo sapiens) (UniProt P20813); experiment: CLD_CYP2B6_24hr: CellzDirect (CLD) Gene Expression Assay for xenobiotic metabolism (CYP2B6) at 24 hours (AID 2283686)
Outline: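 qNPA chemiluminescent measurement of mRNA at 24 hours in human primary hepatocyte cultures from two donor preparations, with daily fresh dosing and 0.2% DMSO vehicle as baseline. Morphology-based cytotoxicity flagged yes/no.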

[12] = read-out: Cytochrome P450 2C9 (Homo sapiens) (UniProt P11712); experiment: CLD_CYP2C9_24hr: CellzDirect (CLD) Gene Expression Assay for xenobiotic metabolism (CYP2C9) at 24 hours (AID 2283688)
Outline: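 Induction of CYP2C9 mRNA was quantified by quantitative nuclease protection assay (chemiluminescence), gain of signal versus 0.2% DMSO vehicle, 24 h after dosing. Human primary hepatocytes (two donors) received fresh chemical daily at multiple concentrations; morphology-based cytotoxicity flagged yes/no.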

[13] = read-out: organic anion transporter (SLCO1B1), SLCO1B1 (gene 10599); experiment: CLD_SLCO1B1_24hr: CellzDirect (CLD) Gene Expression Assay for organic anion transporter (SLCO1B1) at 24 hours (AID 2283690)
Outline: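 SLCO1B1 mRNA induction read at 24 h by quantitative nuclease protection assay (chemiluminescence), analyzed against DMSO baseline. Human hepatocyte cultures from separate donors received fresh dosing solutions daily; vehicle 0.2% DMSO; cytotoxicity flagged by phase-contrast morphology.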

[14] = read-out: ABC Transporter (ABCB1), ABCB1 (gene 5243); experiment: CLD_ABCB1_48hr: CellzDirect (CLD) Gene Expression Assay for ABC Transporter (ABCB1) at 48 hours (AID 2283695);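 on AC50: potency for induction meaning increase of mRNA over DMSO vehicle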
Outline: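 ABCB1 mRNA was measured by quantitative nuclease protection assay (chemiluminescence) 48 h after dosing. Human hepatocyte cultures from two separate donors received fresh dosing solutions daily for two days, with 0.2% DMSO as vehicle. Positive-direction fit against DMSO.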

[15] = read-out: ABC Transporter (ABCB11), ABCB11 (gene 8647); experiment: CLD_ABCB11_48hr: CellzDirect (CLD) Gene Expression Assay for ABC Transporter (ABCB11) at 48 hours (AID 2283697)
Outline: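 Induction of ABCB11 mRNA relative to 0.2% DMSO, measured at 48 h by qNPA chemiluminescence. Cultured human hepatocytes (two donors) received fresh dosing solutions at several concentrations on two consecutive days.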

[16] = read-out: Cytochrome P450 2B6 (Homo sapiens) (UniProt P20813); experiment: CLD_CYP2B6_48hr: CellzDirect (CLD) Gene Expression Assay for xenobiotic metabolism (CYP2B6) at 48 hours (AID 2283699);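 further: actives raise transcript level above DMSO so potency reflects induction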
Outline: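 CYP2B6 transcript induction, read by quantitative nuclease protection (S1 digestion, chemiluminescent detection) 48 h after dosing, is fitted upward against 0.2% DMSO. Cultured human liver primary cells, two donor preparations, received fresh chemical daily over multiple concentrations.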

[17] = read-out: Cytochrome P450 2C19 (Homo sapiens) (UniProt P33261); experiment: CLD_CYP2C19_48hr: CellzDirect (CLD) Gene Expression Assay for xenobiotic metabolism (CYP2C19) at 48 hours (AID 2283700);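 further: fitted upward so actives raise CYP2C19 mRNA above the 0.2% DMSO vehicle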
Outline: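 CYP2C19 mRNA induction read by chemiluminescent quantitative nuclease protection assay after 48 h, with fresh compound added daily for two days to cultured human liver hepatocytes. Activity fitted upward against 0.2% DMSO vehicle.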

Measured: AC50

Sequence of Cytochrome P450 3A4 (Homo sapiens) (P08684 whole entry, looked up): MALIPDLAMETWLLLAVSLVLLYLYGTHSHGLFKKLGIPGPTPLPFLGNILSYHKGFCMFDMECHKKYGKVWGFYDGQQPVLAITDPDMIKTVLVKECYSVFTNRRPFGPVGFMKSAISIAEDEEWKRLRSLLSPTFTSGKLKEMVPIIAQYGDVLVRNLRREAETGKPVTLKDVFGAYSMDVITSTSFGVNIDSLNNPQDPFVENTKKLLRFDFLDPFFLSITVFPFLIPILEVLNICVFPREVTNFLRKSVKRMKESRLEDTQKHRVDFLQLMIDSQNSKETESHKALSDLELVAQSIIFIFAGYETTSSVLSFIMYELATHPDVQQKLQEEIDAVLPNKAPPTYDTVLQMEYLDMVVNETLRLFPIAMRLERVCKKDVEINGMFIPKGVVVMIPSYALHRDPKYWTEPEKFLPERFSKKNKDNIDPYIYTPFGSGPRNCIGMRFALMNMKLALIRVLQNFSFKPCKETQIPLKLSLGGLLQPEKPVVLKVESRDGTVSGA
Sequence of Glyceraldehyde-3-phosphate dehydrogenase (Homo sapiens) (P04406 whole entry, looked up): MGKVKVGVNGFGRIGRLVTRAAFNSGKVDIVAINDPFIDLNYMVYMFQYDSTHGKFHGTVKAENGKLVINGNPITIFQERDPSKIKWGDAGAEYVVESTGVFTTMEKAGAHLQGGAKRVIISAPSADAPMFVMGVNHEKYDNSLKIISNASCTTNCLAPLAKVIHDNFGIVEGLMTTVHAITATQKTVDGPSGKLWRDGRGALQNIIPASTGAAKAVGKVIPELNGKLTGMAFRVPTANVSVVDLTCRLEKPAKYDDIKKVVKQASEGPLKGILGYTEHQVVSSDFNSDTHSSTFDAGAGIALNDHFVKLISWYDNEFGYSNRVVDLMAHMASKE
Sequence of Cytochrome P450 2C19 (Homo sapiens) (P33261 whole entry, looked up): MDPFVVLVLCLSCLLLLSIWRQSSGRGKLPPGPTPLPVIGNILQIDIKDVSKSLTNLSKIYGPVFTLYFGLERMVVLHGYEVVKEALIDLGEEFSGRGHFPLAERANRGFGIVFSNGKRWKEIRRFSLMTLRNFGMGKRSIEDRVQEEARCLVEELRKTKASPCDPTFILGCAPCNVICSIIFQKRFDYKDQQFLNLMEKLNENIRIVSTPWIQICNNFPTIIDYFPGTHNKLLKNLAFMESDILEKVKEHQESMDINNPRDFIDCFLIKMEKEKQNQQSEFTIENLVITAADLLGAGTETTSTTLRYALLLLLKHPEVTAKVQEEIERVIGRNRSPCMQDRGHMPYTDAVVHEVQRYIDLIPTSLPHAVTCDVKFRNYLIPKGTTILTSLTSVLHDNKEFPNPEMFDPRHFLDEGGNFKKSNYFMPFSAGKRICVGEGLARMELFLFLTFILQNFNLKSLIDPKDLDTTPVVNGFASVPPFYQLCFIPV

O=C(O)c1ccccc1
inactive: [1]

COC(=O)c1ccccc1C(=O)O
inactive: [1] | [3] | [4] | [5] | [6] | [7] | [8] | [9] | [10]
active: [2] 0.117 µM

O=C(Nc1ccc([N+](=O)[O-])cc1Cl)c1cc(Cl)ccc1O
active: [2] 7.01 µM | [4] 1.65 µM
inactive: [3] | [11] | [12] | [6] | [13] | [9] | [14] | [15]

S=C(S)NCCNC(=S)S.[Mn+2].[S-]C([S-])=NCCN=C([S-])[S-].[Zn+2]
inactive: [1] | [4] | [5] | [6] | [8] | [16]
active: [4] 29.3 µM | [14] 1.06 µM

COC(=O)c1ccc(CNS(C)(=O)=O)cc1S(=O)(=O)NC(=O)Nc1nc(OC)cc(OC)n1
inactive: [2] | [3] | [4] | [11] | [5] | [6] | [7] | [9] | [14] | [10] | [17]

CSC(=O)c1cccc2nnsc12
inactive: [3] | [11] | [5] | [6] | [8] | [10]
active: [2] 20 µM | [4] 12.7 µM | [7] 7.33 µM

O=C(O)C1(C(=O)Nc2ccc(Cl)cc2Cl)CC1
inactive: [2] | [3] | [11] | [6] | [14]
active: [4] 22.7 µM | [7] 34.9 µM | [10] 20 µM

CCCCCCC(C)OC(=O)COc1nc(F)c(Cl)c(N)c1Cl (stereo not drawn)
inactive: [1] | [2] | [3] | [11] | [12] | [6] | [13] | [8] | [9] | [14] | [10] | [16] | [17]
active: [4] 46.9 µM

COC(=O)c1cccc(C)c1S(=O)(=O)NC(=O)Nc1nc(OCC(F)(F)F)nc(N(C)C)n1
active: [2] 5.36 µM | [11] 4.98 µM | [6] 20 µM | [16] 5.1 µM
inactive: [3] | [4] | [12] | [13] | [8] | [9] | [10] | [17]

CC(C)(C)[C@@H](O)[C@@H](Cc1ccc(Cl)cc1)n1cncn1
inactive: [3] | [8] | [14] | [10] | [16]
active: [2] 12.1 µM | [4] 46.7 µM | [11] 2 µM | [6] 2.66 µM

CCCCOCCOCCOCc1cc2c(cc1CCC)OCO2
active: [2] 2.56 µM | [4] 15.3 µM | [11] 1.9 µM | [16] 0.83 µM
inactive: [1] | [12] | [9] | [10]

Cc1nn(C)c(Oc2ccccc2)c1C=NOCc1ccc(C(=O)OC(C)(C)C)cc1
active: [4] 0.213 µM | [11] 20 µM
inactive: [2] | [3] | [5] | [6] | [9] | [14] | [10]

CC1(C)C(C=C(Cl)Cl)C1C(=O)OCc1cccc(Oc2ccccc2)c1 (stereo not drawn)
active: [4] 3.31 µM | [11] 7.12 µM | [16] 3.87 µM
inactive: [2] | [3] | [5] | [12] | [6] | [13] | [8] | [14] | [10] | [15] | [17]
